# A selection: hits, their analogues and other compounds. The true share with any hit is near 1.7%.
# CCHFV vOTU inh: CCHFV vOTU protease inhibition | Pep-AMC fluorescence | inhibition, % at 11.5 µM | 0.55% of 370,000 active; in the data active means inhibition above about 30%; further: 0% = vehicle wells with enzyme and 100% = no enzyme wells
# Sa ugtP lethal: compounds lethal to S. aureus RN4220 ugtP deletion mutant; OD600 growth, 16 h; growth inhibition, % (concentration not given with the values); 0.54% of 330,000 active; in the data active means growth inhibition above about 68%;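 further: plate controls were untreated wells for no effect and antibiotic for full effect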
# BH1578 lux ind: induces V. cholerae light production without autoinducers; V. cholerae BH1578 lux reporter, luminescence, 6 h; activation, % at 18.7 µM; 0.16% of 350,000 active; AID 588436; in the data active means activation mostly above about 9.7%, no sharp cut-off; inconclusive means no clear call, values can overlap the other calls; inactive means mostly below about 3.7%
# PfHsp40 rescue: rescue of PfHsp40-mediated yeast toxicity. S. cerevisiae expressing PfHsp40, growth rescue, ATP luminescence. growth rescue, % at 12.5 µM. 0.68% of 340,000 active; in the data active means growth rescue above about 28%, passing the limit was not always enough; inconclusive means no clear call, values can overlap the other calls;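 further: yeast W303a lacking pdr1 and pdr3 grown in galactose medium; growth measured after three days at 30 °C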
# Mtb hypoxia inh: reduces hypoxia-regulated biosensor signal in M. tuberculosis; M. tuberculosis hypoxia-regulated fluorescent reporter, fluorescence; fluorescence inhibition, % (test concentration not listed); 0.1% of 300,000 active; AID 1159583; in the data active means fluorescence inhibition mostly above about 23%, no sharp cut-off; inactive means mostly below about 17%
# RN4220 kill: kills Staphylococcus aureus RN4220. S. aureus RN4220 growth, OD600, 16 h. inhibition, % (no concentration beside the values). 0.33% of 330,000 active; in the data active means inhibition above about 85%;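 further: plate controls were untreated cells for no effect and reference antibiotic for full effect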
# * = called active by the depositor; i = inactive; ? = inconclusive; . = no result shown.
SMILES,CCHFV vOTU inh,Sa ugtP lethal,BH1578 lux ind,PfHsp40 rescue,Mtb hypoxia inh,RN4220 kill
CC1=CC(C)(C)N(S(=O)(=O)c2ccc(C)cc2)c2ccc(C)cc21,-7,80,-3,165*,1,2
O=S(=O)(NC1CC(NS(=O)(=O)OCC(Cl)(Cl)Cl)C2CCCCC12)OCC(Cl)(Cl)Cl (stereo not given),.,95*,i,0,5,101*
CNC(=O)c1cc2c(cn1)[nH]c1ccccc12,12,4,1,60*,1,2
CCCc1cc(-c2n[nH]c(=S)n2-c2cccc(C)c2)cs1,5,26,0,68*,3,0
C[C@H]1c2cccc(O)c2C(=O)C2C(=O)C3(O)C(=O)C(C(N)=O)C(=O)[C@@H](N(C)C)[C@@H]3[C@@H](O)[C@@H]21 (stereo not given in full),9,.,4,0,.,.
N#CCC(=O)NN=Cc1cc(Br)ccc1OCc1cccc2ccccc12,.,62,.,.,-5,29
CCOc1ccc2oc(C(=O)OCC(=O)NC3CCCCC3)c(C)c2c1,5,11,i,0,32*,-1
O=C(NCCCNc1ccc(C(F)(F)F)cc1[N+](=O)[O-])c1ccc(Cl)cc1,-4,-20,-2,471*,4,5
N#CC(=NNc1ccc(OC(F)(F)F)cc1)C(N)=S,.,87*,.,.,.,82
O=C1NC(=S)N/C1=C/c1cccc([N+](=O)[O-])c1,-2,5,0,61*,10,6
COc1ccc(OCC(=O)NN=C2CCc3ccccc32)cc1,.,10,.,.,.,-4
CC(C)(C)C(=O)C(Cc1ccccc1Cl)n1cncn1 (stereo not given),13,3,i,25,.,0
CC(C)CC(=O)Nc1ccccc1N1CCN(c2ccccc2)CC1,-3,14,0,0,9,-1
CS(=O)(=O)c1ccc2nc(NC(=O)c3ccc(NS(=O)(=O)c4ccc(F)c(F)c4)cc3)sc2c1,-29,12,i,-2,4,3
NC1=NC[C@@H](Cc2ccc(O)cc2)N1CCC12CC3CC(CC(C3)C1)C2,12,.,i,48*,.,.
COc1ccccc1NC(=O)C1CCCN(c2ncnc3c2nc2n3CCCCC2)C1 (stereo not given),-9,4,0,4,7,1
COc1cc(C2(c3ccc(O)c(OC)c3)C(=O)Nc3c(Br)cc(Br)cc32)ccc1O,-6,-16,-1,66*,-1,-12
Cc1cc([N+](=O)[O-])c(C)cc1-c1ccc(C=NNC(=O)Cn2nnnc2N)o1,.,-6,.,.,5,7
CCCCCC(=O)N1CC2(CC(c3cccc(NC(=O)COc4ccc(Cl)cc4)c3)=NO2)CC1C(N)=O (stereo not given),.,-12,.,.,11,2
COc1ccc(-c2nc(N3CCN(C)CC3)sc2-c2ccc(OC)cc2)cc1,-4,99*,0,-1,-3,-4
NC(=NOC(=O)c1cccc([N+](=O)[O-])c1)c1ccccn1,.,9,.,.,-6,7
COC(=O)c1ccc(C23CC4(C2)C(CN(Cc2ccc(C(F)(F)F)cc2)C4c2ccccc2)C3c2ccc(Cl)nc2)cc1 (stereo not given),.,0,.,.,-4,-7
CCCCC(=O)NC(c1cccc([N+](=O)[O-])c1)c1ccc2cccnc2c1O (stereo not given),11,1,-1,105*,14,16
CCOC(=O)N1CCN(S(=O)(=O)c2ccc(C(=O)NNc3nc4c(C)cc(C)cc4s3)cc2)CC1,18,-1,0,.,-9,14
COCc1ccc(-c2c(-c3cccc(OC)c3)sc3ccc(OC)cc23)cc1,-2,33,-1,0,-3,-3
SMILES,CCHFV vOTU inh,Sa ugtP lethal,BH1578 lux ind,PfHsp40 rescue,Mtb hypoxia inh,RN4220 kill
CCc1ccc2[nH]c3nc(SCC(=O)NNC(=O)c4ccc(C(C)(C)C)cc4)nnc3c2c1,1,85*,0,-1,0,19
Oc1c(C(Nc2ccccn2)c2cccnc2)cc(Cl)c2cccnc12 (stereo not given),-15,-10,i,318*,6,22
COc1cc(NS(=O)(=O)c2ccc(C)cc2)c2ncccc2c1,-4,-17,i,542*,8,13
COc1ccc(-c2sc3ccc(OC)cc3c2C#CCCO)cc1,.,.,0,46*,.,.
COc1ccc(C=NNC(=O)c2nn(-c3ccccc3)c(=O)c3c(N)scc23)cc1,.,-10,.,.,2,9
COc1cccc2sc(Nc3nc(-c4ccccn4)cs3)nc12,.,99*,i,?,-69,99*
CCc1ccc(/C=C/C(=O)C2C(=O)c3ccccc3C2=O)cc1,16,97*,i,0,4,100*
O/N=C(\c1ccc(Cl)cc1)c1cc2ccccc2o1,-10,.,-3,641*,.,.
CN(C)c1ccc(P(=O)(CC(=O)NN=Cc2ccc(C#N)cc2)OCCCl)cc1 (stereo not given),.,0,.,.,15,3
CN(C)S(=O)(=O)c1cccc(NC(=O)COC(=O)c2ccc3c(c2)OCO3)c1,-15,17,-2,-1,13,4
Cc1ccc2nc(N3C(=O)C(O)=C(C(=O)c4ccc(C)o4)C3c3ccc(O)cc3)sc2c1 (stereo not given),16,87*,-1,-1,0,44
COc1n[nH]c(C(=O)Nc2cc(Cl)ccc2Cl)c1[N+](=O)[O-],-1,88*,i,0,7,90*
C#CCOCCOCCOCCNc1nc(N2CCN(C(=O)C(CCC(=O)O)n3cc(C(N)C(C)CC)nn3)CC2)nc(N2CCN(C(=O)C(Cc3cc4ccccc4[nH]3)n3cc(C(N)C(C)CC)nn3)CC2)n1 (stereo not given),.,2,.,.,5,7
O=C(Nc1ccc(S(=O)(=O)N2CCCCC2)cc1)c1ccc(CN2CCc3ccccc3C2)cc1,-2,1,17*,1,2,3
C=CCCCCCCCCC(=O)N1CCN(c2cc3c(cc2F)c(=O)c(C(=O)O)cn3CC)CC1,-3,93*,4,-1,3,-5
CC(=O)N1CCN(C(=O)CCNS(=O)(=O)c2ccccc2)CC1,10,5,0,0,4,3
Cc1ccc(C2c3c(C)nn(-c4ccc([N+](=O)[O-])cc4)c3N=C3C(=O)Nc4ccccc4N32)cc1 (stereo not given),.,3,.,.,40*,2
c1cncc(-c2cn(CC3CCC(C4CCC(Cn5cc(-c6cccnc6)nn5)O4)O3)nn2)c1 (stereo not given),.,-8,.,.,-2,-4
CC(C)(C)c1cc(NCc2ccccn2)n2ncc(-c3ccccc3)c2n1,0,12,i,52*,6,-11
CCn1c(NC(=O)c2ccccc2)nc2ccccc21,-2,-13,0,3,-11,7
CC(c1ccon1)N(C)Cc1cn(C)nc1-c1cccc(Cl)c1 (stereo not given),-1,4,i,79*,4,3
COc1ccc(C(NC(N)=O)c2ccccc2)cc1 (stereo not given),-6,9,0,73*,17,2

# Screening data: PubChem, several laboratories
